Compound activity: PubChem BioAssay, National Center for Advancing Translational Sciences (NCATS)
HCV inhibitor: inhibitors of hepatitis C virus infection; Huh7.5.1 HCVcc-Cre infection, luciferase reporter, 44 h; Potency, µM (doses to about 41.8 µM), hits mostly inhibitors; 340,000 tested, 3.4% active
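Seed cells (1,000/well) for 4 h; treat with compound and infect with HCVcc-Cre, moi about 0.5. Incubate 44 h, then detect luciferase activity.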
AmpC inh no detg: inhibitors of E. coli AmpC beta-lactamase without detergent | P00811 | AmpC nitrocefin hydrolysis, absorbance 480 nm, 0.0001% Triton | Potency, µM (highest dose often 57.1 µM), usual class: inhibitors | 330,000 tested, 0.52% active | AID 485341; also: nearly all actives have a fitted effect of over 20% in size
Target sequence (P00811 whole entry, looked up): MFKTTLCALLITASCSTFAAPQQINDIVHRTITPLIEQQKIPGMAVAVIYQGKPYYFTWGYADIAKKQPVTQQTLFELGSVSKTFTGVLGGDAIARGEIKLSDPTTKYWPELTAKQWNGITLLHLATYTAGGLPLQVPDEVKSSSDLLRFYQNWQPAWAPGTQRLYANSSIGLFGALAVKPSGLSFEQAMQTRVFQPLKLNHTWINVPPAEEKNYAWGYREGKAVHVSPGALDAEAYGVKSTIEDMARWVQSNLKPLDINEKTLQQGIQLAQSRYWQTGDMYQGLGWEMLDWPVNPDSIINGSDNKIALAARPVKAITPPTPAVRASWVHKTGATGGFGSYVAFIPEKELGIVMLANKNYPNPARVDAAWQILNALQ
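AmpC (5.3 nM in the dispensed reagent) in 20 mM phosphate pH 7.0 with 0.01% (detergent screen) or 0.0001% Triton X-100 was preincubated with compounds for 15 min at room temperature. Nitrocefin was then added from an 800 uM solution, and hydrolysis was followed at 480 nm.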
AmpC inh detg: AmpC beta-lactamase inhibition with detergent present; AmpC hydrolysis of nitrocefin, absorbance 480 nm, 0.01% Triton; Potency, µM (series often up to 114 µM), most hits filed as inhibitors; 370,000 tested, 0.041% active; AID 485294; also: nearly all actives have a fitted effect of over 25% in size
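AmpC (5.3 nM in the dispensed reagent) in 20 mM phosphate pH 7.0 with 0.01% (detergent screen) or 0.0001% Triton X-100 was preincubated with compounds for 15 min at room temperature. Nitrocefin was then added from an 800 uM solution, and hydrolysis was followed at 480 nm.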
Pf growth 48h: P. falciparum growth inhibition at 48 hours (one generation) | P. falciparum luciferase growth in erythrocytes, 48 h | Potency, µM (titrated, usually from 28.7 µM), most hits filed as inhibitors | 310,000 tested, 5.9% active
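Read-out is firefly luciferase luminescence from an integrated reporter in P. falciparum, so falling signal marks reduced parasite growth. Infected erythrocytes were at 2% hematocrit and 0.1% parasitemia (final) in Albumax-supplemented RPMI 1640.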
Pf growth 96h: P. falciparum growth inhibition at 96 hour, primary screen for plastid delayed-death inhibitors; 320,000 tested, 6.9% active; P. falciparum luciferase reporter growth, 96 h; Potency, µM (series often up to 28.7 µM), actives largely listed as inhibitors; AID 504834
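Compounds incubated with erythrocytes infected by luciferase-expressing P. falciparum (2% hematocrit, 0.05% parasitemia final) for 96 hours, 37 C in 5% CO2. Growth inhibition scored as decreased luciferase luminescence.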
AMA1 RON2 block: inhibitors of Plasmodium falciparum AMA1-RON2 interaction; AlphaScreen AMA1-biotinylated RON2 peptide binding; Potency, µM (doses to about 58.2 µM), actives largely listed as inhibitors; 360,000 tested, 0.2% active; also: nearly all actives have a fitted effect of over 45% in size
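AMA1 (3D7) with his tag at 25 nM final met compounds first, then biotinylated RON2 peptide at 25 nM; detection used donor plus acceptor beads, 10 µg/mL apiece, read by AlphaScreen after 30 min at room temperature.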
Large screens that a line does not name were inactive. In the library only some 11% were active in any assay of this set; here they are far more common. Calls follow the shape of the dose curve; as a rule, active = well fitted curve in the direction sought with a large enough effect; inconclusive = small, poorly fitted or top-dose-only effect, or another doubt; inactive = no such curve, though single readings can be large; an effect the other way counts as inactive or inconclusive.

CCN1C(=O)c2ccccc2Sc2ccc(C(=O)NCCCN(CC(C)C)CC(C)C)cc21	Pf growth 48h 10.4µM
CC(C(=O)NC1CCCCCC1)c1ccc([N+](=O)[O-])cc1 (centres undefined)	Pf growth 96h 8.28µM
CCOc1ccc(C(=O)Nc2ccc3oc(-c4ccc(C)cc4C)nc3c2)cc1Br	none (no result: HCV inhibitor, AmpC inh no detg, Pf growth 48h, Pf growth 96h, AMA1 RON2 block)
COc1ccc(-c2cc(C#N)nc(N3CCN(C)CC3)n2)cc1	HCV inhibitor 13µM, Pf growth 96h inconclusive
COc1ccc2c(c1)c1c(c(=O)n(CCc3ccccc3)c(=O)n1Cc1cccc(Cl)c1)n2C	none (no result: HCV inhibitor, AmpC inh no detg, Pf growth 48h, Pf growth 96h, AMA1 RON2 block)
COc1ccc(-c2nc3cc(NC(=O)COc4ccccc4C)ccc3o2)cc1	none (no result: HCV inhibitor, AmpC inh no detg, Pf growth 48h, Pf growth 96h, AMA1 RON2 block)
O=C(CCc1cn2ccccc2n1)NC1CCCc2c1cnn2-c1ccccc1F (centres undefined)	Pf growth 96h 13µM
CCN(CC)c1nc(Oc2ccc(C(=O)OC)cc2)nc(N2CCOCC2)n1	HCV inhibitor inconclusive
O=c1[nH]c(C2CCCN(S(=O)(=O)c3ccc(F)cc3)C2)nc2c1nnn2Cc1ccccc1 (centres undefined)	Pf growth 48h 13µM
CCC(=O)N1CCN(c2ccc(NC(=O)c3ccc([N+](=O)[O-])o3)cc2Cl)CC1	HCV inhibitor inconclusive, Pf growth 48h inconclusive
Cc1c(C(=O)O)sc2nc(-c3cccs3)cc(C(F)(F)F)c12	none
CCOC(=O)c1c(C)[nH]c(C)c1S(=O)(=O)N1CCC(C(=O)NCc2ccc(F)cc2)CC1	none (no result: HCV inhibitor, AmpC inh no detg, Pf growth 48h, Pf growth 96h, AMA1 RON2 block)
CCN1c2ccccc2-c2nc3ccccc3n2C1c1cccs1 (centres undefined)	HCV inhibitor inconclusive, AmpC inh detg inconclusive, Pf growth 48h 8.3µM, Pf growth 96h 3.7µM
Cc1cc(-c2ccc(Br)s2)nc(-n2cccc2)n1	HCV inhibitor 11.2µM
Cc1cccc(NC(=S)NC(=O)c2ccc(Br)o2)c1C	none
COCCCNC(=O)CSc1nc(-c2cccc(F)c2)[nH]c1-c1ccccc1	none (no result: HCV inhibitor, AmpC inh no detg, Pf growth 48h, Pf growth 96h, AMA1 RON2 block)
CC(=O)Nc1ccc(/C=C/c2nc3ccccc3o2)cc1	HCV inhibitor inconclusive (no result: Pf growth 48h)
CCOc1ccc(N(CC(=O)O)S(=O)(=O)c2cccnc2)cc1	Pf growth 96h 15µM (no result: Pf growth 48h)
O=C(NCCN1CCCC1)c1ccc2c(c1)N(Cc1ccccc1)C(=O)c1ccccc1S2(=O)=O	HCV inhibitor inconclusive, AmpC inh detg inconclusive, Pf growth 48h 8.28µM
CC[n+]1c(/C=C/N(C)c2ccccc2)oc2ccccc21	HCV inhibitor inconclusive, Pf growth 48h 0.93µM
CN1CCN(c2nc(C#N)cc(-c3ccccc3)n2)CC1	HCV inhibitor 10µM, Pf growth 48h inconclusive
Cc1cc(=O)[nH]c(SCc2ccccc2)n1	Pf growth 48h 12µM
CC/C(=C\C1CCCCC1)C(NP(=O)(c1ccccc1)c1ccccc1)c1ccccc1 (centres undefined)	Pf growth 48h 9.3µM, Pf growth 96h 6.6µM
CCOc1ccc(S(=O)(=O)N(CC(=O)Nc2cccnc2)c2ccccc2)cc1	none (no result: HCV inhibitor, AmpC inh no detg, Pf growth 48h, Pf growth 96h, AMA1 RON2 block)
COc1ccccc1C(C[N+](=O)[O-])c1c(N)n(C)c(=O)n(C)c1=O (centres undefined)	HCV inhibitor 11.2µM, Pf growth 48h inconclusive, Pf growth 96h inconclusive
COc1ccc(CNC(=O)c2cnc3ccc(C)cn3c2=O)cc1	none (no result: HCV inhibitor, AmpC inh no detg, Pf growth 48h, Pf growth 96h, AMA1 RON2 block)
CCOc1ccc(C(=O)NC2CCCCCCC2)cc1	none (no result: AmpC inh no detg, AmpC inh detg, Pf growth 48h, Pf growth 96h)
CC1(C)Cc2c(sc3nc(SCC(=O)O)nc(N)c23)CO1	none
COc1ccc(C2c3cccn3CCN2S(=O)(=O)c2ccc([N+](=O)[O-])cc2)cc1 (centres undefined)	none (no result: HCV inhibitor, AmpC inh no detg, Pf growth 48h, Pf growth 96h, AMA1 RON2 block)
Cc1ccc(S(=O)(=O)N2CCOCC2)cc1C(=O)Nc1ccccc1C(=O)O	none (no result: HCV inhibitor, AmpC inh no detg, Pf growth 48h, Pf growth 96h, AMA1 RON2 block)
